# Several values for one entry are separate records, joined by “and”; a condition that tells them apart may be missing. Equal values may be shown once. Inconclusive results are not listed. Entries that show only a call come without a potency. Activity calls are given as the source filed them. Calls follow the shape of the dose curve; as a rule, active = well fitted activation curve with a large enough effect in the repeat runs; inconclusive = weak or mixed curves; inactive = flat fitted curve, though single readings scatter.
# Assay: Caspase-3/7 induction in HepG2 cells by small molecules, qHTS assay (AID 1346978); also: nearly all actives have a fitted effect of over 15% in size
# Conditions: HepG2 caspase-3/7 activation, Caspase-Glo luminescence, 17 h; series mostly up to 92.4 µM
# Source text: National Center for Advancing Translational Sciences [NCATS] NIH Chemical Genomics Center [NCGC] U.S. Environmental Protection Agency [EPA] National Institutes of Environmental Health Sciences [NIEHS] National Toxicology Program [NTP] Assay overview: Apoptosis is a process of programmed cell death and plays a central role in the development of multicellular organisms. It is a highly regulated process and induces cell death by activating caspases, which are the members of cysteine aspartic acid-specific protease (caspase) family. Caspases involved in apoptosis are classified by their mechanism of action as initiator caspases (caspase-2, -8, -9 and -10) and executioner caspases (caspase-3, -6, and -7). Inhibition of apoptosis results in number of cancers, autoimmune diseases, inflammatory diseases and viral infection. To identify small molecule compounds that induce apoptosis, a homogeneous, luminescent Caspase-Glo 3/7 assay was used. Wild type HepG2 cells were used to screen Tox21 libraries for identifying caspase-3/7 activity inducers.
# Assay Protocol Summary: HepG2 cells were dispensed at 2,000 per well in 5uL of culture medium into white solid bottom 1536-well plates (Corning Life Sciences, Corning, NY) using a Multidrop Combi (Thermo Scientific, Waltham, MA) dispenser. The assay plates were incubated at 37 C and 5% CO2 for 5hr, and then 23nL of compounds dissolved in DMSO and positive control were transferred using a Pintool station (Wako, San Diego, CA). The assay plates were incubated at 37C and 5% CO2 for 17hr. For caspase-3/7 activity read, 4uL of Caspase-Glo 3/7 reagent (Promega Corporation, Madison, WI) was added to each well of the assay plates using Flying Reagent Dispenser (FRD, Aurora Discovery, San Diego, CA) and incubated the assay plates at room temperature for 30min. The luminescence signal was quantified using a ViewLux plate reader (Perkin Elmer, Shelton, CT).
# Potency is read from the fitted curve at half-maximal effect.
row,Structure (SMILES),Potency
1,O=C(O)c1cn(-c2ccc(F)cc2)c2cc(N3CCNCC3)c(F)cc2c1=O,inactive
2,CN(C)c1ccc(C(=C2C=CC(=[N+](C)C)C=C2)c2ccccc2)cc1,4.33 µM (active) and 5.31 µM (active) and 5.96 µM (active)
3,CCCCC/C=C/CC1CC(=O)OC1=O (stereo not given),inactive
4,CC(COc1ccccc1)N(CCCl)Cc1ccccc1 (stereo not given),inactive
5,CC1COc2c(N3CCN(C)CC3)c(F)cc3c(=O)c(C(=O)O)cn1c23 (stereo not given),inactive
6,CCN1CCCC1CNC(=O)c1cc(S(=O)(=O)CC)c(N)cc1OC (stereo not given),inactive
7,CCCCCCCCCCCCc1ccccc1O,60.3 µM (active) and 54.5 µM (active)
8,CCC[C@H](N[C@@H](C)C(=O)N1[C@H](C(=O)O)C[C@@H]2CCCC[C@@H]21)C(=O)OCC,inactive
9,C=C(C)C1CC=C(C)C(OC(C)=O)C1 (stereo not given),inactive
10,CC(=O)C1=C(C)[C@@H]2C[C@@]3(C1)[C@H](C)CC[C@H]3C2(C)C,inactive
11,OCC(CO)N[C@H]1C[C@](O)(CO)[C@@H](O)[C@H](O)[C@H]1O,inactive
12,CC(C)(C)c1ccccc1,inactive
13,CC(C)CCOC(=O)c1ccc(N(C)C)cc1,inactive
14,CC1=C(C=O)C(C)(C)CC=C1,inactive
15,O=C(O[C@@H]1Cc2c(O)cc(O)cc2O[C@@H]1c1cc(O)c(O)c(O)c1)c1cc(O)c(O)c(O)c1,inactive
16,Cc1scc2c1N(C(=O)CN1CCN(C)CC1)c1ccccc1NC2=O,inactive
17,Cc1cccc(O)c1C,inactive
18,CCN(CC)c1ccc2c(C)cc(=O)oc2c1,inactive
19,CC(C)(O)CCC(C)(C)O,inactive
20,COC(=O)[C@H]1[C@H]2C[C@@H]3c4[nH]c5cc(OC)ccc5c4CCN3C[C@H]2C[C@@H](OC(=O)c2cc(OC)c(OC)c(OC)c2)[C@@H]1OC,inactive

row,Structure (SMILES),Potency
1,O=c1n(CC2CO2)c(=O)n(CC2CO2)c(=O)n1CC1CO1 (stereo not given),68.2 µM (active)
2,O=Nc1ccc(Nc2ccccc2)cc1,inactive
3,C=C(C)C(=O)O,inactive
4,C=CS(=O)(=O)O,inactive
5,CCCC(=O)c1ccccc1,inactive
6,CC[C@H]1CN2CCc3cc(OC)c(OC)cc3[C@@H]2C[C@@H]1C[C@H]1NCCc2cc(OC)c(OC)cc21,inactive
7,Clc1ccc2c(c1)C(N1CCNCC1)=Nc1ccccc1O2,inactive
8,C=CC(=O)OCCCCCCOC(=O)C=C,inactive
9,CCOc1ccc2c(c1)C(C)=CC(C)(C)N2,inactive
10,Nc1ccc(O)cc1,inactive
11,CCc1ccc(C(c2ccc(CC)cc2)C(Cl)Cl)cc1,inactive
12,CCCCCCCCCCCCCC[P+](CCCC)(CCCC)CCCC,48.6 µM (active)
13,CC(=O)OCC1=C(C(=O)O)N2C(=O)[C@@H](NC(=O)Cc3cccs3)[C@H]2SC1,inactive
14,NC(N)=Nc1nc(CSCC/C(N)=N/S(N)(=O)=O)cs1,inactive
15,COc1cc(C(=S)N2CCOCC2)ccc1O,inactive
16,O=C(Nc1ccccc1SSc1ccccc1NC(=O)c1ccccc1)c1ccccc1,inactive
17,c1ccc2c(c1)CCCC2C1=NCCN1 (stereo not given),inactive
18,CCCCCCC(O)CCCCCCCCCCC(=O)O (stereo not given),inactive
19,BrC1CCC(Br)C(Br)CCC(Br)C(Br)CCC1Br (stereo not given),inactive
20,c1ccc2n[nH]nc2c1,inactive
